The text below walks through data of the supplement of paper PMC6522484.

± gives the standard deviation of the averaged measurements.

The test system of assay [1] is DLD1. The assay is described as follows: cell viability (CellTiter-Glo) relative to plate median (fraction of plate median); higher = more viable cells. The settings on record: 5 µM; treatment time 24 h; reporter: 7TFP. The gist of the method:
(§1)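 Stable lentiviral TCF/Wnt firefly luciferase reporters (7TFP or TCF4/Wnt) were present in the colorectal cancer cell lines used. These cells received library compounds at a final 5 µM for 24 h, and parallel plates were read for firefly luciferase or CellTiterGlo luminescence. Each well was normalised to the plate median, and the value reported is the mean of two independent replicates.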
For orientation: Cellular ATP, detected with luciferase, serves as a proxy for viable cell number.

In the next assay the test system is HCT116. The description is as above. The settings on record: 5 µM; treatment time 24 h; reporter: TCF4/Wnt. The gist of the method:
as §1

Assay [2] has as its system SW480. The assay is described as above. Particulars: 5 µM; treatment time 24 h; reporter: 7TFP. The gist of the method:
as §1

The subject of assay [3] is DLD1. Nature of the assay: TCF/Wnt firefly luciferase reporter signal relative to plate median (fraction of plate median); higher = higher Wnt reporter signal. The settings on record: 5 µM; treatment time 24 h; reporter: 7TFP. The gist of the method: as §1
(In a reporter assay the amount or activity of a reporter protein is the signal.)

Assay [4] has as its system SW480. Described as above. The settings on record: 5 µM; treatment time 24 h; reporter: 7TFP. The gist of the method:
as §1

Consider `C[N+]1(C)[C@@H]2CC[C@H]1C[C@@H](OC(=O)C(O)c1ccccc1)C2` (stereo not given in full), for which the cell viability with DLD1 [1] came to 1.08 ± 0.035; in the assay with HCT116, 0.941 ± 0.079; in the assay with SW480 [2], 1.085 ± 0.0071. Further, the “TCF/Wnt firefly luciferase reporter signal” value worked out at 1.1 ± 0.042 in the assay with DLD1 [3] and 1.01 ± 0.15 with SW480 [4].
The corresponding values for `CCCCC1C(=O)N(c2ccccc2)N(c2ccc(O)cc2)C1=O` (stereo not given) are 0.923 ± 0.015, 0.873 ± 0.038, 0.898 ± 0.028, 1.21 ± 0.057 and 1.02 ± 0.05.
The matching figures for `CC(C)[N+](C)(CCOC(=O)C1c2ccccc2Oc2ccccc21)C(C)C`: 0.979 ± 0.021, 1.01 ± 0.14, 0.984 ± 0.017, 1.06 ± 0.1 and 1.04 ± 0.06.
`CCCCC[C@H](CC(=O)NO)C(=O)N[C@H](C(=O)N1CCC[C@H]1CO)C(C)C`: the results for the cell viability with DLD1 [1], in the assay on HCT116 and in the assay on SW480 [2] were 0.951 ± 0.0042, 0.932 ± 0.057 and 0.9655 ± 0.00071, respectively. Besides, the “TCF/Wnt firefly luciferase reporter signal” value stood at 1 ± 0.05 in the assay on DLD1 [3] and 1.16 ± 0.035 in the assay on SW480 [4].
The corresponding values for `O=C1CC[C@]23/C=C/C(=O)NCCCCNCCCNC(=O)/C=C/c4ccc(c2c4)O[C@@H]3C1` are 1.03 ± 0.014, 1.06 ± 0.057, 1.01 ± 0.024, 1.01 ± 0.056 and 1.04 ± 0.042.
The corresponding values for `Cc1nnc(SCC2=C(C(=O)O)N3C(=O)[C@@H](NC(=O)Cn4cnnn4)[C@H]3SC2)s1` are 0.941 ± 0.035, 0.941 ± 0.011, 0.962 ± 0.044, 0.942 ± 0.15 and 0.834 ± 0.16.
On to `O=c1cc(-c2ccccc2)oc2c(O)c(O)ccc12`, for which the cell viability in the assay on DLD1 [1] stood at 1.11 ± 0.11; in the assay on HCT116, 0.969 ± 0.039; in the assay with SW480 [2], 0.98 ± 0.015. The results for the “TCF/Wnt firefly luciferase reporter signal” value with DLD1 [3] and with SW480 [4] were 1.13 ± 0.071 and 1.11 ± 0.057, respectively.
Regarding `COC1=C[C@@H](C)[C@@H]2C[C@H]3OC(=O)C[C@H]4C(C)=C(OC)C(=O)[C@H]([C@@]2(C)C1=O)[C@@]34C`, the figures for the cell viability in the assay with DLD1 [1], with HCT116 and in the assay with SW480 [2] were 0.975 ± 0.064, 0.972 ± 0.054 and 0.979 ± 0.044, respectively. For the same molecule, the “TCF/Wnt firefly luciferase reporter signal” value was found to be 1.025 ± 0.0071 in the assay with DLD1 [3] and 1 with SW480 [4].
The corresponding values for `O=C1OC(=O)[C@H]2[C@@H]1[C@@H]1CC[C@H]2O1` are 0.9975 ± 0.0035, 0.867 ± 0.079, 0.949 ± 0.0085, 1.06 ± 0.13 and 0.892 ± 0.02.
As to `N[C@@H](C(=O)N[C@@H]1C(=O)N2C(C(=O)O)=C(Cl)CS[C@H]12)c1ccccc1`, the values for the cell viability in the assay on DLD1 [1], in the assay on HCT116 and with SW480 [2] were 0.963 ± 0.029, 0.955 ± 0.064 and 0.953 ± 0.028, respectively. Further, the “TCF/Wnt firefly luciferase reporter signal” value with DLD1 [3] was 0.897 ± 0.079; in the assay on SW480 [4], 0.742 ± 0.025.
The corresponding values for `CC1(C)O[C@@H]2C[C@H]3[C@@H]4C[C@H](F)C5=CC(=O)CC[C@]5(C)[C@H]4[C@@H](O)C[C@]3(C)[C@]2(C(=O)CO)O1` are 1.01 ± 0.025, 1.025 ± 0.0071, 1.02 ± 0.047, 0.949 ± 0.087 and 1.04 ± 0.073.
The corresponding values for `C[C@]1(O)CC(=O)c2c(ccc3c2C(=O)c2cccc(O)c2C3=O)C1` [Tetrangomycin; Benzanthramycin; LL-AE-705-Y] are 0.822 ± 0.019, 0.978 ± 0.14, 1 ± 0.067, 0.853 ± 0.065 and 1.01 ± 0.045.
The corresponding values for `CC(C)(Oc1ccc(Cl)cc1)C(=O)O` are 1.04 ± 0.021, 1.17 ± 0.057, 1.035 ± 0.0071, 1.07 ± 0.13 and 1.1 ± 0.057.
`COc1cc(OC)c2c(c1Cl)O[C@@]1(C(=O)CC(=O)C[C@H]1C)C2=O`: the cell viability in the assay with DLD1 [1] was 1.02 ± 0.014; with HCT116 it was 0.983 ± 0.14; in the assay with SW480 [2], 1.005 ± 0.0071. Further, the figures for the “TCF/Wnt firefly luciferase reporter signal” value with DLD1 [3] and with SW480 [4] were 1.13 ± 0.057 and 1.02 ± 0.028, respectively.
